From PubChem BioAssay
DT40 TDP1 CPT: qHTS for Inhibitors of human tyrosyl-DNA phosphodiesterase 1 (TDP1): qHTS in cells in presence of CPT; chicken DT40 Tdp1-/-;hTDP1 cells + 20 nM CPT, ATP luminescence, 48 h; Potency, µM (titrated, usually from 46.2 µM), inactives show at the highest dose activity change, negative = growth inhibition, actives largely listed as inhibitors; actives 12% (n = 420,000); AID 686979, 2013; also: potency is read from the fitted curve at half-maximal effect; nearly all actives have a fitted effect of over 55% in size
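Chicken DT40 Tdp1-/- cells complemented with human TDP1, 400 cells/well, exposed to compounds plus 20 nM camptothecin for at least 48 h at 37 C; viability read as ATP content by CellTiter-Glo luminescence.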
HT1080 IDH1KD tx: qHTS for induction of synthetic lethality in tumor cells producing 2HG: qHTS for the HT-1080-IDH1KD cell line | Potency, µM (highest dose often 46.1 µM), inactives show at the top dose activity, negative = toxicity, actives largely listed as cytotoxic | HT-1080 IDH1 knockdown viability, ATP luminescence, 48 h | AID 686971, 2013 | actives 2% (n = 360,000);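 also: potency is read from the fitted curve at half-maximal effect; 0% = DMSO wells and -100% = cell-free medium wells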
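Cytotoxicity counter-line: IDH1KD HT-1080, 48 h, CellTiter-Glo. Curves classed by r2, magnitude and activity.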
TDP1 cell noCPT: qHTS for Inhibitors of human tyrosyl-DNA phosphodiesterase 1 (TDP1): qHTS in cells in absence of CPT. DT40 Tdp1-/- hTDP1 cells, no CPT, ATP luminescence, 48 h. Potency, µM (doses to about 46.2 µM), inactives show top-dose activity change, negative = growth inhibition, most hits filed as inhibitors. actives 15% (n = 420,000); also: potency is read from the fitted curve at half-maximal effect; nearly all actives have a fitted effect of over 55% in size
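Growth kinetics read by CellTiter-Glo luminescence after ≥48 hr at 37 °C. Cells: DT40 Tdp1-/- stably carrying human TDP1, 400 per well, compound exposure in the absence of CPT (DMSO vehicle).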
ELG1 repair inh: qHTS screen for small molecules that inhibit ELG1-dependent DNA repair in human embryonic kidney (HEK293T) cells expressing luciferase-tagged ELG1. AID 504467, 2011. actives 2.3% (n = 330,000). HEK293T ELG1-luciferase reporter, luminescence, 16 h; DNA damage induced by 5-fluorouridine. Potency, µM (top dose mostly 46.1 µM), for inactives: at the top dose activity change, negative = inhibition, usual class: inhibitors; also: potency is read from the fitted curve at half-maximal effect; nearly all actives have a fitted effect of over 55% in size
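Quantitative HTS, concentration-response format. 2,000 cells/well co-treated with 5-fluorouridine and compound, 16 hr in 5% CO2 at 37 °C; ONE-Glo luminescence read after 30 min.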
HT1080-NT tox: qHTS for induction of synthetic lethality in tumor cells producing 2HG: qHTS for the HT-1080-NT fibrosarcoma cell line; HT-1080-NT fibrosarcoma viability, CellTiter-Glo ATP luminescence, 48 h; Potency, µM (top dose mostly 46.1 µM), for inactives: at the top dose activity, negative = less viability, actives largely listed as cytotoxic; actives 1.6% (n = 360,000);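 also: NT is the 2HG producing partner of a matched IDH1 knockdown line; potency is read from the fitted curve at half-maximal effect; 0% = DMSO-treated cells and -100% = media-only wells without cells; nearly all actives have a fitted effect of over 55% in size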
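Luminescent CellTiter-Glo readout after 48 hours of compound exposure at 37 degrees C defined viability of HT-1080-NT cells. Activity was normalized to DMSO wells and cell-free media wells; concentration-response curves were fitted and assigned curve classes.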
IL-1B inflam inh: qHTS for Inhibitors of Inflammasome Signaling: IL-1-beta AlphaLISA Primary Screen; THP-1 LPS/ATP IL-1B secretion, AlphaLISA, 16 h; hits give low values; AID 743279, 2014; activity change, % at 57.5 µM; actives 4.7% (n = 360,000); in the data active = activity change below about -50%; inconclusive = mostly about -30% to -49%
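THP-1 cells pretreated 1 hr with compounds (up to 57.5 uM final), then stimulated with LPS (250 ng/mL final) plus ATP (1.25 mM final); secreted IL-1B measured by AlphaLISA after 16 hr, decreased signal indicating inhibition.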
* marks the source's active call; other numbers are inactive results; ? = inconclusive; nt = not tested or not shown. Rows were chosen to be rich in hits. Some 19% of all compounds tested hit in one or more screens of this group. Unless noted, calls follow the shape of the dose curve; as a rule, active = well fitted curve in the direction sought with a large enough effect; inconclusive = small, poorly fitted or top-dose-only effect, or another doubt; inactive = no such curve, though single readings can be large; an effect the other way counts as inactive or inconclusive. Unless noted, % is scaled to controls: 0 for no effect and ±100 for the full control effect.

SMILES	DT40 TDP1 CPT	HT1080 IDH1KD tx	TDP1 cell noCPT	ELG1 repair inh	HT1080-NT tox	IL-1B inflam inh
CCOC(=O)c1cc(-c2ccccc2)sc1NC(=O)C(C)Sc1nnc(N)s1 (stereo not drawn)	?	0%	?	23µM*	-2%	-11
Cc1cc(C)n(/N=C/c2ccc(C(C)C)cc2)c(=O)c1C#N	?	15%	8.2µM*	?	12%	-18
COc1ccc(N(C)C2=NS(=O)(=O)c3ccccc32)cc1	3.7µM*	23µM*	2.6µM*	?	12µM*	44
CC(C)C(=O)N1CCCC1(C)C(=O)NCc1ccccn1 (stereo not drawn)	-18%	29%	31%	nt	2%	49
CCOc1cc(C(=O)N(C)CC(=O)Nc2cccc(F)c2)ccc1OCC(=O)N1CCOCC1	5%	2%	3%	17%	4%	8
COc1ccc(C(=O)N2CCC3(CCCN(C)C3)CC2)cc1	-6%	nt	-11%	nt	nt	nt
Cc1ccc(-c2nc(CSc3nnc(C)n4c3cc3occc34)c(C)o2)cc1	-7%	nt	?	nt	nt	nt
COc1ccc(-c2ccc(SC)nn2)cc1	-29%	23µM*	?	?	21µM*	-14
COc1ccc(C(C)C)cc1-c1cccc2nncn12	-21%	12%	?	nt	?	2
Cc1ccc(C(=O)CC(=O)COc2ccc(Cl)cc2)cc1	?	?	15µM*	?	?	0
COc1ccc(C2(CNC(=O)c3ccccc3)CCCC2)cc1OC	-47%	-2%	?	-3%	-7%	-2
CN1C(=O)C(O)(C2COC(C)(C)CC2=O)c2cc(Br)ccc21 (stereo not drawn)	5.8µM*	?	4.6µM*	9%	?	57
CCOC(=O)C1C(C)=CC(=O)CC1c1ccco1 (stereo not drawn)	-11%	2%	?	-11%	1%	-3
O=C1CN(C(=O)c2ccc(F)cc2)c2ccccc2N1	20%	0%	-18%	3%	12%	6
CCCCn1nnnc1C(C1CC1)N1CCN(C/C=C/c2ccccc2)CC1 (stereo not drawn)	?	-19%	16µM*	nt	-10%	-20
CC[N+]1(C)CCC(O)(/C=C/c2ccccc2)C(C(=O)/C=C/c2ccccc2)C1 (stereo not drawn)	0.033µM*	7.3µM*	0.13µM*	nt	-17%	-102*
O=C1C(Nc2ccccc2)=C/C(=N/S(=O)(=O)c2cccs2)c2ccccc21	2.9µM*	?	4.6µM*	6.5µM*	?	-99*
CC(=O)N1CCN(c2ccc(S(=O)(=O)N3CCCCC3)cc2[N+](=O)[O-])CC1	-23%	5%	?	?	-3%	6
COc1ccc(NC(=O)c2ccco2)cc1NC(=O)COc1ccccc1[N+](=O)[O-]	-13%	?	-16%	22%	0%	18
CCC1CN(C(=O)Nc2cccc(C)c2)c2cc(C)ccc2O1 (stereo not drawn)	?	-11%	21µM*	2%	0%	0
Oc1cccc(/C=N/N2CCN(C3c4ccccc4-c4ccccc43)CC2)c1	?	23µM*	?	-3%	?	-57*
O=C(C1=C[C@@H](c2ccccc2)C[C@@H](OCc2ccc(CO)cc2)O1)N1CCN(Cc2ccc3c(c2)OCO3)CC1	18µM*	16µM*	21µM*	15µM*	?	?
Cc1ccc(S(=O)(=O)N2CCCC(C(=O)N3CCN(c4ccccc4)CC3)C2)cc1 (stereo not drawn)	18µM*	10%	18µM*	21µM*	13%	0
N#CCCn1nc(-c2ccccc2)cc1Nc1ccccc1NC(=O)C(F)(F)F	-20%	12%	-28%	-10%	0%	-7
CCCCn1c(N)c(N(CCOC)C(=O)c2c(C)noc2C)c(=O)[nH]c1=O	2%	7%	12%	3%	6%	16
SMILES	DT40 TDP1 CPT	HT1080 IDH1KD tx	TDP1 cell noCPT	ELG1 repair inh	HT1080-NT tox	IL-1B inflam inh
Cc1ccc(-c2cc(C(=O)N/N=C/C=C/c3ccccc3)n[nH]2)s1	16µM*	-25%	?	-28%	?	-7
CSc1cccc(CN2CCC(CO)(Cc3cccc(C(F)(F)F)c3)CC2)c1	?	16µM*	16µM*	-19%	21µM*	-96*
O=C(N/N=C\c1cc(Br)c(Br)o1)c1cncc(Br)c1	?	-9%	?	-14%	-26%	10
CSc1nc2sc3c(c2c(=O)n1CC(C)C)CC(C)(C)OC3	6%	16%	-13%	0%	5%	-8
Cn1c(=O)c2c(nc(SCc3nc(N)nc(N4CCCCC4)n3)n2C)n(C)c1=O	21µM*	2%	23µM*	?	8%	0
O=C(c1cccnc1)N(Cc1ccccc1)C(c1ccccc1)c1nc2ccccc2[nH]1 (stereo not drawn)	-17%	6%	?	nt	9%	-8
CC(C)(C)[C@@H]1COC(=O)[C@H](Cc2ccc(F)cc2)CC/C=C\C[C@@H](CC(=O)NCCO)C(=O)N1	?	5%	?	7%	6%	0
Cc1cc(Oc2ccccc2)nc(NCc2ccccc2)n1	12µM*	-17%	21µM*	-21%	-6%	38
COc1cc(NC(=O)c2c3c(nc4ccccc24)CCC3)cc(OC)c1	-29%	-29%	-8%	11%	?	13
COc1cc2c(cc1NC(=O)CSc1nnc(Cc3cccs3)n1C)oc1ccccc12	?	-24%	?	?	-27%	-18
Clc1cccc(-c2nc3ccc(Cl)cn3c2Cc2ccsc2)c1	?	-10%	?	nt	-14%	103
O=C(C1CCCN(S(=O)(=O)c2cccs2)C1)N1CCN(c2ccccc2F)CC1 (stereo not drawn)	23µM*	nt	15µM*	nt	nt	nt
CCOC(=O)N1CCC(NC(=O)c2cnn3cccnc23)CC1	-9%	3%	?	13%	-11%	11
CCn1cc(C(=O)O)c(=O)c2cc(F)c(N3CCNC(C)C3)c(F)c21 (stereo not drawn)	15µM*	nt	?	nt	nt	nt
CCCN(CCC)c1ccc(C2N=C(N)Nc3nc4ccccc4n32)cc1 (stereo not drawn)	23µM*	nt	16µM*	nt	nt	nt
